{"source": "the supplement of paper PMC3334620", "note": "In all, about 33,000 sequences were measured (“E-score (-0.5 to 0.5)”: median about -0.053, highest 2% from about 0.37 on). The sample as a whole holds a higher share of the highest values than the screen did."}
{"target": "Hap1 (UniProt P0CE41)", "sequence (P0CE41 whole entry, the tested form may be a part)": "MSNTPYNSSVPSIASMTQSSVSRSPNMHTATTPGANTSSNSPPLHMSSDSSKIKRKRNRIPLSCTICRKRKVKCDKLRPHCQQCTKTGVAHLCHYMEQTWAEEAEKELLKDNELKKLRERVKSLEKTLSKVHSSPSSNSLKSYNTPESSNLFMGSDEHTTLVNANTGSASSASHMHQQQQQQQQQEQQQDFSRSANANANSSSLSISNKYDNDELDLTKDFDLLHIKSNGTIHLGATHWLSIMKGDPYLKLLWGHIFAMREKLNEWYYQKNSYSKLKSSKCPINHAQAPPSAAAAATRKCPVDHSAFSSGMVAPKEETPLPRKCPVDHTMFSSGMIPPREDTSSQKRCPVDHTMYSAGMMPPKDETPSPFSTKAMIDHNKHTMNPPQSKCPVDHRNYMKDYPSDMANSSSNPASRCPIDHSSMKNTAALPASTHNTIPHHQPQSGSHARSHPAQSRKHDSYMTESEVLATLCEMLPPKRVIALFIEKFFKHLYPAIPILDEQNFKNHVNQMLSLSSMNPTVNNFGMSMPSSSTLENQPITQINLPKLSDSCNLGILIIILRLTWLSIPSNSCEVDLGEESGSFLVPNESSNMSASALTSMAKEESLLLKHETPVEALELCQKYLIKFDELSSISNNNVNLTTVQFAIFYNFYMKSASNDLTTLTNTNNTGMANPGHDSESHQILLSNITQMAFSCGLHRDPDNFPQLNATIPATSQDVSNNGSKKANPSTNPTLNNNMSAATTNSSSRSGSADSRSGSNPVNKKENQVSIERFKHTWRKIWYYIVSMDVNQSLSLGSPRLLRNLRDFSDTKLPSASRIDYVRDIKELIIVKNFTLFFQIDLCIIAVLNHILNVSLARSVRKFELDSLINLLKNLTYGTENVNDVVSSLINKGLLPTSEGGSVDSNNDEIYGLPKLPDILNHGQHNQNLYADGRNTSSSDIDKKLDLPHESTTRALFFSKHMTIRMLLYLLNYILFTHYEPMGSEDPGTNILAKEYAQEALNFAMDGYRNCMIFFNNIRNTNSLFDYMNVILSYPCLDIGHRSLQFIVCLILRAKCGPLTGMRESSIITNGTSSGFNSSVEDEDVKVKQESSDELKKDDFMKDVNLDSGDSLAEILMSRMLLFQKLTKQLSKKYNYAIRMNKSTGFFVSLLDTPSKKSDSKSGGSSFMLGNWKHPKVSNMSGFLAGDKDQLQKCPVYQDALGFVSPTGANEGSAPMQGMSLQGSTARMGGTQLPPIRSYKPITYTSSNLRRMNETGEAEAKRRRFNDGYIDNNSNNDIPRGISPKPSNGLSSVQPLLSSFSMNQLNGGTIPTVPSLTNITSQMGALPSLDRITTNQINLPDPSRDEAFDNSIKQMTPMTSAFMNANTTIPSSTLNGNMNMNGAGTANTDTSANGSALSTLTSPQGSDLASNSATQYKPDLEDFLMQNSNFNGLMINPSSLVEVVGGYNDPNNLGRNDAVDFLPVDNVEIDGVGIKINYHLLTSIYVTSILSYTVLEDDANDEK", "experiment": "PBM E-score (8-mer binding enrichment) (E-score (-0.5 to 0.5)); higher = stronger / more preferred TF binding", "conditions": "protein concentration: 200 nM; construct: GST-DNA-binding domain", "description": "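Universal 'all 10-mer' protein binding microarrays (Agilent AMADID 015681) probed with GST-tagged S. cerevisiae TFs (full-length or DBD) made by in vitro transcription/translation (PURExpress), about 100-200 nM. Bound TF was detected with fluorescent anti-GST. Each ungapped 8-mer (which stands for itself and its reverse complement) is scored by the PBM enrichment score (E-score), a modified Wilcoxon-Mann-Whitney statistic from -0.5 to +0.5, computed with the Universal PBM Analysis Suite. Scale: above 0.35 generally sequence-specific binding.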"}
{"sequence": "AACTAACA", "PBM E-score": -0.0716}
{"sequence": "AACGCGCG", "PBM E-score": 0.13}
{"sequence": "AGATTCTG", "PBM E-score": -0.14}
{"sequence": "ACGGCGAA", "PBM E-score": 0.0956}
{"sequence": "AATACTTG", "PBM E-score": -0.112}
{"sequence": "ATCCTCTC", "PBM E-score": -0.186}
{"sequence": "GGGCATTA", "PBM E-score": 0.0704}
{"sequence": "CGCCCGAC", "PBM E-score": 0.366}
{"sequence": "GAAAGACA", "PBM E-score": -0.0415}
{"sequence": "TATCTCAA", "PBM E-score": -0.0851}
{"sequence": "TATGGTCA", "PBM E-score": -0.303}
{"sequence": "GACAGCAA", "PBM E-score": -0.221}
{"sequence": "ATCGCCGG", "PBM E-score": 0.445}
{"sequence": "CAGTGCCC", "PBM E-score": 0.00772}
{"sequence": "CTCTCGGC", "PBM E-score": 0.318}
{"sequence": "CGACACGA", "PBM E-score": 0.0811}
{"sequence": "ACGCCTCC", "PBM E-score": 0.00213}
{"sequence": "AATTCCGG", "PBM E-score": 0.451}
{"sequence": "CCGAAACC", "PBM E-score": 0.298}
{"sequence": "AATGCCGC", "PBM E-score": 0.295}
{"sequence": "CTCTACAG", "PBM E-score": -0.311}
{"sequence": "CGGCCTGA", "PBM E-score": 0.183}
{"sequence": "TACCGATA", "PBM E-score": 0.378}
{"sequence": "ATATATCC", "PBM E-score": 0.399}
{"sequence": "GACTCCGC", "PBM E-score": 0.174}
{"sequence": "CGCCGTTA", "PBM E-score": 0.291}
{"sequence": "AGGTTTTA", "PBM E-score": 0.0786}
{"sequence": "ACGGACGG", "PBM E-score": 0.244}
{"sequence": "CTCCAGCA", "PBM E-score": -0.241}
{"sequence": "ATCTATCG", "PBM E-score": 0.268}
{"sequence": "AACTCCGG", "PBM E-score": 0.481}
{"sequence": "CGTCCGGA", "PBM E-score": 0.443}
{"sequence": "TCCGAGCA", "PBM E-score": 0.402}
{"sequence": "ACCGATAA", "PBM E-score": 0.443}
{"sequence": "CTAACGGA", "PBM E-score": 0.38}
{"sequence": "ATCCGGCA", "PBM E-score": 0.329}
{"sequence": "AGTCCGCG", "PBM E-score": 0.297}
{"sequence": "ATATATCA", "PBM E-score": 0.0242}
{"sequence": "AACAGCTT", "PBM E-score": -0.106}
{"sequence": "CATATCGC", "PBM E-score": 0.179}
{"sequence": "GGGGAGGA", "PBM E-score": 0.093}
{"sequence": "CTATCGGC", "PBM E-score": 0.385}
{"sequence": "CCCTTAAG", "PBM E-score": 0.13}
{"sequence": "AGAAAAAG", "PBM E-score": -0.0187}
{"sequence": "CGGGGGTA", "PBM E-score": 0.425}
{"sequence": "CTCTCGCA", "PBM E-score": -0.179}
{"sequence": "CAGAAACC", "PBM E-score": -0.0171}
{"sequence": "GGCCATAC", "PBM E-score": 0.17}
{"sequence": "AATTCCGT", "PBM E-score": 0.414}
{"sequence": "CCGCACCC", "PBM E-score": 0.209}
{"sequence": "CGATTTAC", "PBM E-score": 0.149}
{"sequence": "GGAACACA", "PBM E-score": -0.109}
{"sequence": "ATCTCCGA", "PBM E-score": 0.486}
{"sequence": "GCGAGCGC", "PBM E-score": 0.137}
{"sequence": "ACTTTATG", "PBM E-score": -0.17}
{"sequence": "CGCCGATC", "PBM E-score": 0.326}
{"sequence": "GAGCGATC", "PBM E-score": 0.0915}
{"sequence": "AGCGGCCG", "PBM E-score": 0.325}
{"sequence": "AGGGCCGG", "PBM E-score": 0.326}
{"sequence": "ATCGGAGC", "PBM E-score": 0.396}
{"sequence": "CCAATGCA", "PBM E-score": -0.186}
{"sequence": "AATAGATA", "PBM E-score": -0.00886}
{"sequence": "AGACCGGA", "PBM E-score": 0.334}
{"sequence": "GACTGTAC", "PBM E-score": -0.171}
{"sequence": "CTCCGCAC", "PBM E-score": 0.0685}
{"sequence": "AGCTCCGA", "PBM E-score": 0.411}
{"sequence": "AGCAATAT", "PBM E-score": -0.105}
{"sequence": "TACTTAGA", "PBM E-score": -0.362}
{"sequence": "TAGCTTGA", "PBM E-score": -0.226}
{"sequence": "ACGGGTAT", "PBM E-score": 0.0846}
{"sequence": "ACTATGCA", "PBM E-score": -0.16}
{"sequence": "CATCCGGA", "PBM E-score": 0.423}
{"sequence": "ATCCGAGG", "PBM E-score": 0.39}
{"sequence": "CGGTTTTA", "PBM E-score": 0.433}
{"sequence": "AACTCCCG", "PBM E-score": 0.333}
{"sequence": "CTCCGGTA", "PBM E-score": 0.439}
{"sequence": "TATCGGAA", "PBM E-score": 0.409}
{"sequence": "AGTCGGAC", "PBM E-score": 0.318}
{"sequence": "AATCCTAC", "PBM E-score": -0.124}
{"sequence": "AAAAGCCG", "PBM E-score": 0.414}
{"sequence": "ATAAGAAG", "PBM E-score": 0.0696}
{"sequence": "ACGGAACG", "PBM E-score": 0.195}
{"sequence": "CGCGTTGC", "PBM E-score": 0.159}
{"sequence": "GCGGATTA", "PBM E-score": 0.189}
{"sequence": "CCACATCA", "PBM E-score": -0.064}
{"sequence": "CCGTTGCC", "PBM E-score": 0.299}
{"sequence": "CGAGATAC", "PBM E-score": 0.188}
{"sequence": "CAACTCCG", "PBM E-score": 0.398}
{"sequence": "CCTATGCG", "PBM E-score": 0.00275}
{"sequence": "ACAATAGG", "PBM E-score": -0.0571}
{"sequence": "ACCTCCGG", "PBM E-score": 0.454}
{"sequence": "AGTTATCA", "PBM E-score": -0.0683}
{"sequence": "AAGCCTAT", "PBM E-score": -0.101}
{"sequence": "AATACCAT", "PBM E-score": -0.0062}
{"sequence": "CGAGGAGC", "PBM E-score": 0.0181}
{"sequence": "AAGCCGTC", "PBM E-score": 0.27}
{"sequence": "AATTACCG", "PBM E-score": 0.374}
{"sequence": "CCCGGTAG", "PBM E-score": 0.336}
{"sequence": "CCGATACG", "PBM E-score": 0.42}
{"sequence": "GACGGAGA", "PBM E-score": 0.318}
{"sequence": "AGAATCAT", "PBM E-score": -0.259}
{"sequence": "CAGTCCAC", "PBM E-score": -0.272}
{"sequence": "AGGACGTA", "PBM E-score": 0.00968}
{"sequence": "GAAACAGC", "PBM E-score": 0.0614}
{"sequence": "ATCTGAGA", "PBM E-score": -0.25}
